Source: PubChem BioAssay (National Center for Advancing Translational Sciences (NCATS))
Compounds with a hit are over-represented: about 12% of the library has one in this group of screens.
Sfp PPTase inh – blocks B. subtilis Sfp PPTase activity. hit rate 3.5% among 310,000. Potency, µM, without a hit: largest response in the series, negative = inhibition, most hits filed as inhibitors. Q9F4F7. Biochemical Sfp PPTase activity, qHTS. AID 1490;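 note: the enzyme is Sfp with the accession as filed and its product quenches rhodamine fluorescence; 0% = enzyme reaction without inhibitor and -100% = no enzyme wells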
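Sfp 15 nM + cpd, 15 min RT; start w/ rhodamine-CoA 5 uM, BHQ-2-YbbR 12.5 uM (final); 50 mM Hepes pH 7.6, 10 mM MgCl2, 0.01% NP-40, 0.01% BSA; read 525/598 nm at 0 and 30 min.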
G9a block – inhibitors of human histone lysine methyltransferase G9a; G9a H3K9 monomethylation, AlphaScreen, 2 h; AID 504332; Potency, µM (top dose mostly 102 µM), inactives show at the highest dose activity, negative = inhibition, usual class: inhibitors; hit rate 8.8% among 350,000; note: % is set by controls: 0 for no effect and ±100 for the full control effect; nearly all actives have a fitted effect of over 75% in size
Target sequence (Q96KQ7 913-1193 limits assumed): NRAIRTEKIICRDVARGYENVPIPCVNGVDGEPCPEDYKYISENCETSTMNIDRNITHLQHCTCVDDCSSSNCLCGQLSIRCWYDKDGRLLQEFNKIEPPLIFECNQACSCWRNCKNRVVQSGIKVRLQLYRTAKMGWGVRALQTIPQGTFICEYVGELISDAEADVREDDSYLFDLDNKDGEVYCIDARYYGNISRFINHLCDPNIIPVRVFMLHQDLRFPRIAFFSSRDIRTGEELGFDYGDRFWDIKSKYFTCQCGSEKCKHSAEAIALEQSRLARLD
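Quantitative HTS format: methyltransferase activity on a biotin-tagged H3K9 peptide is measured by AlphaScreen, using a rabbit anti-monomethyl-H3K9 antibody with streptavidin donor and anti-IgG acceptor beads. Final levels are 20 nM enzyme, 500 nM peptide, 20 uM SAM; 2 h RT.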
JMJD2A Tudor inh – JMJD2A Tudor domain (human) inhibition; O75164; hit rate 4.4% among 390,000; Potency, µM (series often up to 114 µM), inactives show at the top dose activity change, negative = inhibition, hits mostly inhibitors; AlphaScreen JMJD2A-Tudor / H3K4me3 peptide binding; note: % is set by controls: 0 for no effect and ±100 for the full control effect; nearly all actives have a fitted effect of over 50% in size
HP1b binding inh – inhibitors of HP1-beta chromodomain binding to methylated histone tails; P83916; AlphaScreen HP1-beta / biotin-H3K9me3 peptide binding; Potency, µM (titrated, usually from 114 µM), for the others: top-dose activity change, negative = inhibition, actives largely listed as inhibitors; hit rate 0.56% among 390,000; AID 540317; note: nearly all actives have a fitted effect of over 70% in size
Target sequence (P83916 whole entry, looked up): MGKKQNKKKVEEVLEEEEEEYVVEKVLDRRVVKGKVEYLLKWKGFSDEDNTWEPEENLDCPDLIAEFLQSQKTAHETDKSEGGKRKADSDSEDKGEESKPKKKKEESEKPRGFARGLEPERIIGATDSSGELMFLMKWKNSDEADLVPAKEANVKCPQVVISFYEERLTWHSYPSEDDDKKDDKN
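AlphaScreen: HP1-beta (50 nM) preformed 30 min with biotin-H3(1-18)K9me3 peptide (50 nM) in PBS pH 7.4, 0.01% Tween-20. Compound added for 30 min at RT, then streptavidin donor/nickel chelate acceptor beads (10 ug/mL) for 30 min.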
BAZ2B block – blocks human BAZ2B; Q9UIF8; AlphaScreen BAZ2B-H3K14Ac peptide displacement; Potency, µM (series often up to 114 µM), for the others: at the top dose activity change, negative = inhibition, actives largely listed as inhibitors; hit rate 4.4% among 360,000; note: % is set by controls: 0 for no effect and ±100 for the full control effect; nearly all actives have a fitted effect of over 60% in size
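AlphaScreen luminescence quantifies BAZ2B engagement of H3K14Ac peptide; the protein and biotinylated peptide are both at 50 nM final, buffer PBS pH 7.4 with 0.01% Tween-20, all steps at room temperature.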
Numbers without * were called inactive; ? = inconclusive; . = no result given; [ ] = dose if it differs, or a comment. Calls come from the whole dose curve; as a rule, active = well fitted curve in the direction sought with a large enough effect; inconclusive = small, poorly fitted or top-dose-only effect, or another doubt; inactive = no such curve, though single readings can be large; an effect the other way counts as inactive or inconclusive. Potency is the fitted concentration of half-maximal effect.

SMILES	Sfp PPTase inh	G9a block	JMJD2A Tudor inh	HP1b binding inh	BAZ2B block
COc1ccc(C(=O)NC2=NCCS2)cc1	-2.7%	-1.8%[12.7 µM]	-12.6%	-18.3%	-0.3%
CCCC(=O)Nc1sc(C(=O)OC)c(C)c1C(N)=O	28.2µM*	11.2µM*	-6.7%	-21.7%	-3.7%
CCOc1ccc(-c2nc(SCC(=O)c3ccccc3)n[nH]2)cc1	.	14.1µM*	25.1µM*	19.9%	-14.5%
COc1cc(C(=O)NC(=S)Nc2ccc(NC(=O)c3ccco3)cc2)cc(OC)c1OC	-27.5%	-43.6%	-9.9%	6.9%	-6.0%
CC(C)=CCC/C(C)=C/C=C/C(C)=C/C=C/C(C)=C/C=C/C=C(C)/C=C/C=C(C)/C=C/C=C(\C)CCC=C(C)C	?	20µM*	.	.	.
CCOC(=O)CN1C(=O)C(O)=C(C(C)=O)C1c1ccccc1 (configuration not stated)	8.8%	-36.6%[2.33 µM]	?	7.2%	79.4µM*
CCc1ccccc1Nc1nc(N)nc(CSCC(=O)c2cc(C)n(C)c2C)n1	-19.3%	?	?	-13.9%	56.2µM*
COc1ccccc1S(=O)(=O)Nc1cc(S(=O)(=O)N2CCCCC2)ccc1N1CCOCC1	-3.0%	-6.9%	-6.2%	46.4%	-12.7%
Cc1sc(NC(=O)c2ccco2)nc1-c1ccc2c(c1)CC(C)N2C(=O)C1CC1 (configuration not stated)	-18.2%	44.7µM*	-26.3%	?	-3.9%
CN1CCN(C(=O)c2ccc3c(=O)n(Cc4ccco4)c(=S)[nH]c3c2)CC1	-5.1%	44.7µM*	12.6µM*	17.2%	-5.1%
Brc1cccc(Nc2nc(-c3cccnc3)cs2)c1	-5.9%	.	-12.4%	37.6%	-1.2%
N/C(=N\OC(=O)CC1CCCCC1)c1ccc([N+](=O)[O-])cc1	-22.9%	?	-15.2%[57.1 µM]	19.9%	?
NC(=S)NNC(=O)[C@@H]1CCCC[C@@H]1C(=O)O	?	44.7µM*	?	-20.5%	-5.9%
CN1CC(=O)N(CC(=O)Nc2ccc(SC(F)F)cc2)C1=O	-8.4%	-36.2%	-25.0%	0.3%	5.4%
COCCCNC(=O)c1cc2cc(Br)ccc2oc1=O	13.8%	-9.3%	-11.5%	27.0%	-16.4%
Cc1cc(C)nc(NC(=S)Nc2ccccc2)n1	5.1%	-7.0%	-2.9%	38.5%	-27.2%
C[n+]1cnn2c1SCC1(COC1)C2	2.6%	35.5µM*	25.1µM*	3.6%	-1.8%
COCCNc1nc(=S)[nH]c2cc(OC)c(OC)cc12	-11.4%	35.5µM*	?	40.4%	-28.2%
COC(=O)c1sc(NC(=S)NC(=O)c2ccc(F)cc2)nc1C	4.0%	-0.5%[59 µM]	.	.	-21.4%
Clc1cccc(/C=N/N2CCN(Cc3ccccc3)CC2)c1	13.1%	44.7µM*	50.1µM*	?	39.8µM*
CCC(C(=O)Nc1ccccc1Cl)n1nc(C)c2c(C)n(-c3ccccc3)nc2c1=O (configuration not stated)	-2.8%	30.2%	?	-14.9%	-24.2%
CS(=O)(=O)c1ccc(Cl)c(NC(=O)Cc2ccccc2F)c1	16.0%	-33.4%	22.4µM*	-20.5%	-2.9%
Cc1[nH]c2ccc(C(=O)NCCCN3CCCCCC3)cc2c1C	-12.9%	?	?	13.4%	-33.9%
Cc1ccccc1-c1nn[nH]n1	17.5%	-10.1%	-23.0%	26.4%	2.0%
COc1ccc(C2CC(c3ccccc3OC(C)=O)=NN2C(C)=O)cc1 (configuration not stated)	7.0%	-3.8%	-7.3%	18.7%	-18.6%
SMILES	Sfp PPTase inh	G9a block	JMJD2A Tudor inh	HP1b binding inh	BAZ2B block
O=C(CN1CCN(c2ccccc2)CC1)N1CCc2ccccc21	13.6%	18.3%[0.501 µM]	-19.7%	11.0%	-10.7%
N#Cc1ccc(C(=O)NC2=NCCS2)cc1	16.3%	39.8µM*	-6.4%	22.7%	?
NC(=O)CC(NC(=O)c1ccccc1)c1ccc(N2CCCCCC2)c([N+](=O)[O-])c1 (configuration not stated)	-7.6%	50.1µM*	44.7µM*	?	?
CCc1ccc(C(=O)COC(=O)CNC(=O)c2ccco2)cc1	6.8%	-43.4%[59 µM]	-5.1%	16.8%	-3.8%
O=C(c1cc(-c2ccc(Cl)cc2)on1)N1CCCCCC1	8.1%	-12.8%[59 µM]	25.1µM*	5.2%	2.0%
Cc1cc(C)n2nc(SCc3nnc(-c4cccs4)o3)nc2n1	18.8%	5.6%	1.7%	30.0%	-11.7%
Cc1ccc(C)c(NS(=O)(=O)c2ccc(OCC(=O)NCC3CCCO3)cc2)c1 (configuration not stated)	13.6%	-9.9%	0.7%	26.2%	-11.9%
FC(F)(F)c1cccc(NCc2cn3cccnc3n2)c1	7.7%	?	-15.3%	29.4%	-37.0%
COc1ccc(Nc2nc(N/N=C/c3ccc(N(C)C)cc3)nc(C)c2[N+](=O)[O-])cc1	0.7%	5.01µM*	?	-7.8%	?
Cc1ccc(C(=O)N/C(=C/c2ccco2)C(=O)Nc2cccc(C(=O)O)c2)cc1	44.7µM*	.	79.4µM*	2.1%	22.2%
Cc1ccc(C(=O)OCC(=O)NCc2ccc3c(c2)OCO3)cc1S(=O)(=O)N1CCOCC1	.	.	-12.3%	41.8%	.
C=CCn1c(-c2cccc(OC)c2)nc2nc3ccccc3nc21	6.7%	-7.3%[59 µM]	1.1%	11.5%	10.0%
Cc1cccc(C(CC(=O)NCc2ccco2)c2ccccc2)c1O (configuration not stated)	3.1%	44.7µM*	-20.7%	41.5%	?
COc1ccc(N(C(=O)c2ccco2)C(C(=O)NC2CCCC2)c2ccc(N(C)C)cc2)cc1 (configuration not stated)	-7.0%	79.4µM*	?	-25.7%	50.1µM*
Cc1ccc(OCCNc2cc(N3CCN(CCO)CC3)ccc2[N+](=O)[O-])cc1C	-28.4%	?	?	?	31.6µM*
COc1ccc(N2CSC3=C(C#N)C(c4cccs4)CC(=O)N3C2)cc1 (configuration not stated)	2.24µM*	2.82µM*	-11.9%	9.2%	50.1µM*
O=C(CNCc1ccccc1)NCCCN1CCCC1=O	-13.6%	22.4µM*	2µM*	?	-12.6%
CCOC(=O)c1cc(C)n(CCc2ccccc2)c1C	0.5%	13.4%[59 µM]	-25.8%	19.9%	-7.0%
S=c1[nH]nc(-c2ccccn2)n1/N=C/c1ccccc1	39.8µM*	?	2.82µM*	-2.8%	11.2µM*
CC(C)NC(=O)c1nn2c(C(F)(F)F)cc(-c3ccco3)nc2c1Cl	13.1%	-36.3%	-13.0%	62.5%	?
CN(C)CCCN(C(=O)c1ccco1)c1nc2cc3c(cc2s1)OCO3	-1.4%	-47.4%	-23.0%	27.8%	-17.9%
Cc1ccc(S(=O)(=O)Nc2cc(=O)[nH]c(SCc3ccccc3Cl)n2)cc1	5.2%	-13.7%[59 µM]	56.2µM*	4.5%	-35.6%
Cc1ccc(CN(Cc2ccco2)C(=S)NCC(=O)NC2CC2)cc1	50.1µM*	17.8µM*	-20.7%	5.4%	-34.3%
